# Test results: the supplement of paper PMC6555819
# What was measured:
# Test in all cases: PBM binding z-score (relative to random genomic background probes); higher = stronger binding; sequences stand for … in GC…GCGATTGACAGCGTAGAATGAAGG
# [1] = test system: PPARg:RXRa DBDmut IVT, anti-RXR (DBD mutation: RXRa K156A/R161A, NR concentration 270 nM, RXRa partner concentration 90 nM)
# How it was run: (§1)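 Binding z-scores were set against random background probes. The data came from custom Agilent 4×180K protein-binding microarrays carrying double-stranded probes with 34-nt variable regions, incubated 1 h with ligand-free nuclear receptor dimers. Partner-specific antibodies detected binding, and scanned fluorescence was regression-normalized.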
# [2] = test system: PPARg:RXRa IVT, anti-PPARg (NR concentration 270 nM, RXRa partner concentration 90 nM)
# How it was run: as §1
# [3] = test system: PPARg DBDmut:RXRa IVT, anti-PPARg (DBD mutation: PPARg1 K132A/R137A, NR concentration 270 nM, RXRa partner concentration 90 nM)
# How it was run: as §1
# [4] = test system: PPARg DBDmut IVT, anti-PPARg (DBD mutation: PPARg1 K132A/R137A, NR concentration 270 nM)
# How it was run: as §1
# [5] = test system: PPARg homodimer (NR concentration 180 nM)
# How it was run: as §1
# [6] = test system: PXR:RXRa (NR concentration 270 nM, RXRa partner concentration 90 nM)
# How it was run: as §1
# [7] = test system: PXR homodimer (NR concentration 270 nM)
# How it was run: as §1
# [8] = test system: RARa:RXR (NR concentration 270 nM, RXRa partner concentration 90 nM)
# How it was run: as §1
# [9] = test system: RARa homodimer (NR concentration 270 nM)
# How it was run: as §1
# [10] = test system: RARb:RXRa (NR concentration 270 nM, RXRa partner concentration 90 nM)
# How it was run: as §1
# [11] = test system: RARb homodimer (NR concentration 270 nM)
# How it was run: as §1
# [12] = test system: RARg:RXRa (NR concentration 270 nM, RXRa partner concentration 90 nM)
# How it was run: as §1
# [13] = test system: RARg homodimer (NR concentration 270 nM)
# How it was run: as §1
# [14] = test system: RXRa DBDmut IVT, anti-RXR (DBD mutation: RXRa K156A/R161A, NR concentration 90 nM)
# How it was run: as §1
# [15] = test system: RXRa homodimer (NR concentration 180 nM)
# How it was run: as §1
# [16] = test system: THRa:RXRa (NR concentration 90 nM, RXRa partner concentration 90 nM)
# How it was run: as §1
# [17] = test system: THRa homodimer (NR concentration 90 nM)
# How it was run: as §1
# [18] = test system: VDR homodimer (NR concentration 270 nM)
# How it was run: as §1
Sequence,PBM binding z-score [1],PBM binding z-score [2],PBM binding z-score [3],PBM binding z-score [4],PBM binding z-score [5],PBM binding z-score [6],PBM binding z-score [7],PBM binding z-score [8],PBM binding z-score [9],PBM binding z-score [10],PBM binding z-score [11],PBM binding z-score [12],PBM binding z-score [13],PBM binding z-score [14],PBM binding z-score [15],PBM binding z-score [16],PBM binding z-score [17],PBM binding z-score [18]
TGGATGAGGTTAAAGATCAGGGAACGTGGCGTCG,0.289,1.92,1.51,0.255,1.99,2.71,1.07,3.96,0.62,2.37,1.38,2.75,1.59,1.46,4.05,2.88,1.11,1.42
CCTAGTTGGTCAGGAGATCACACACCGGATATGA,0.463,0.766,0.576,0.266,1.26,0.215,0.728,0.415,1.34,0.518,0.781,0.628,1.01,0.108,0.347,-0.184,0.385,0.435
AATACAGGGTCATCGTAGGCCAGGGTACGCACAG,2.56,4.25,1.78,1.18,4.25,4.84,0.528,5.17,1.22,4.32,3.72,5.54,5.21,3.32,6.38,4.57,1.69,3.9
CCTACTGGGCCGCGAAAGGTCATTGATTCAGTGA,2.81,3.04,-1.14,-0.345,3.03,5.13,1.47,5.27,0.0232,3.81,4.47,4.49,3.88,0.701,5.19,3.25,0.433,2.12
ATATGTAGGTTAGCTGGGCTCATTCAGACTAGGC,6.55,5.57,1.42,1.63,0.611,-0.0149,-0.367,0.11,0.493,0.456,0.13,0.263,0.55,-0.108,0.38,0.702,-0.522,-0.144
CGTCCAAGGTCAAAAGTCAGTGAAGAGATGACGG,2.6,3.24,0.212,-0.048,1.17,3.92,0.638,4.84,0.448,4.63,3.25,5.69,5.8,3.57,6.1,3.41,1.3,1.86
CGGACTGGGGCAAGGTTACCATAACGCACAGCCA,4.9,5.59,0.588,0.000804,0.759,0.516,-0.28,1.03,-0.565,1.67,1.45,1.34,1.4,-0.765,1.28,1.48,0.546,0.0512
GCTTGTAGATCAACGTTAAGAAAGACTAAGCTAA,1.51,0.269,0.342,0.507,-0.243,-0.51,-0.226,-0.0818,-0.208,-0.508,-0.408,-0.256,-0.209,0.0501,-0.405,-0.214,-0.701,-0.764
CCGAGTAGGTTATGGTGCATTCAGGCAACGGTGA,3.71,2.67,0.333,-0.183,1.25,-0.0319,0.413,0.311,0.498,0.711,1.06,0.337,0.381,0.527,0.5,0.6,0.468,0.619
CCTACTGGGCCATTCAGAGGCCATTGATCATATG,4.1,3.43,-0.542,-0.403,0.212,-0.174,-0.0574,-0.153,-0.498,0.712,0.918,0.62,0.424,-0.152,-0.147,0.255,-0.212,-0.0106
CCGACTGGGGGATAAGGTTACCATAAGCCAGCCC,0.611,1.85,1.28,1.34,0.934,1.15,-0.306,1.64,0.448,0.896,1.05,1.12,0.756,-0.00884,1.21,2.51,2.11,0.491
GCTACTGGGGCAAAGCAGGTTACCATAAGGTTGG,6.4,5.54,0.032,-0.0829,0.182,0.319,-0.456,0.495,-0.534,1.12,1.16,0.343,0.791,0.0265,0.261,2.75,0.258,-0.451
GCTATTAGTTGAAAGGGGAACCGAATGATTCTCG,0.8,0.272,-0.324,-0.088,0.558,-0.107,0.237,0.154,0.912,0.185,-0.167,0.105,0.00369,0.78,0.144,0.00231,-0.215,-0.125
CAAACTAGGTCAGGGTCAAAGTCGGTTTGTGCCA,8.32,8.36,4.34,3.17,4.2,4.81,1.33,5.35,1.42,4.47,4.45,5.19,5.4,2.77,5.47,3.89,2.25,4.18
TCTAGCAGGCCAGATGGTCACTCAAGAGGTACGG,0.614,-0.0638,-0.764,-0.948,-0.88,-0.46,-0.899,-0.205,-1.39,0.242,0.18,0.0724,0.0188,-0.141,-0.0633,-0.597,-0.77,-1.21
TATATAGGGTCAAAGGCCAGAGTACGAATGTCGA,3.56,5.37,1.12,1.69,2,4.21,0.472,5.56,0.52,4.49,3.73,5.52,5.07,3.21,6.74,3.92,1.41,2.45

Sequence,PBM binding z-score [1],PBM binding z-score [2],PBM binding z-score [3],PBM binding z-score [4],PBM binding z-score [5],PBM binding z-score [6],PBM binding z-score [7],PBM binding z-score [8],PBM binding z-score [9],PBM binding z-score [10],PBM binding z-score [11],PBM binding z-score [12],PBM binding z-score [13],PBM binding z-score [14],PBM binding z-score [15],PBM binding z-score [16],PBM binding z-score [17],PBM binding z-score [18]
TTGAGTAGGTTAGTCGGGGCATTCAGCCAACATA,3.52,3.36,0.385,0.257,0.88,0.618,0.715,0.545,0.987,0.733,0.969,0.218,0.145,0.265,0.0452,1.43,0.699,1.25
ATACCAAGGTGTTCGTGAGGTCGTTGATACTAAC,-0.0075,0.497,0.822,0.323,0.594,2.41,1.6,2.11,0.456,0.861,1.53,0.824,0.278,0.712,0.997,2.96,2.38,2.98
GCTAGTTGGTCAGTAAAAGGACACACACCGGTCG,0.16,0.5,0.0692,-0.305,0.811,-0.134,0.246,0.153,0.849,1.61,2.31,1.15,1.73,-0.384,0.00337,0.856,0.41,0.256
AGAACGAGGGCACGCTGAGTTGATAGCAGAGTAG,4.13,3.81,0.29,-0.41,0.297,1.28,-0.0574,0.83,0.0569,2.52,1.21,2.08,2.42,1.95,1.36,1.83,-0.0157,1.98
CCTCGGAGGACAACAGGAGGGCAGAGCTGCCAGA,-0.405,-0.306,-2.18,-1.69,-0.00297,-0.394,-0.631,-0.517,-0.328,1.73,1.42,0.94,2.08,-0.00274,-0.287,0.794,-0.458,-0.448
TCATATAGGTAAAATGTGAAAGTCGGTGTGGTAA,4.79,2.51,0.236,0.643,0.891,0.357,0.248,0.634,0.307,0.176,-0.199,0.0549,-0.0961,1.45,0.646,-0.0922,-0.336,-0.00299
ACAGACAGGTGATGAAGCTAACTCAGGCTATCAT,-0.036,-0.28,0.338,0.232,0.0494,-0.231,0.283,0.275,-0.315,-0.112,-0.226,0.175,0.281,-0.327,0.256,0.425,-0.032,-0.132
TAGCCTAGGTCAGATCGTGCCAGTATACGCTATA,0.562,1.66,0.149,-0.175,-0.159,0.82,-0.569,1.23,-0.542,3.18,2.22,2.83,3.28,-0.193,1.33,2.46,0.0586,-0.325
CAAACTAGGTCAAGAGGTCAAATTCCGCTTCCCG,7.98,8.45,2.67,2.22,6.39,6.47,2.4,7.61,2.96,5.63,5.63,8.27,7.69,2.86,8.31,4.58,2.73,4.49
CGAACTAGGTCAAGGACGGTGAATCTCCGCACGC,7.98,7.86,0.422,-0.145,0.732,1.03,-0.242,1.5,-0.265,3.76,2.96,3.53,4.38,0.975,2.64,2.88,1.24,-0.409
TGAATGAGGTTAAAGATCAGGTAACGTGGCGTCG,2.2,3.62,0.604,0.742,0.811,2.19,0.0433,3.18,0.33,2.01,0.893,2.55,1.38,0.98,3.9,3.29,1.42,0.674
ATCTCTTGGTAAAAGTTCAGTGAATCCCGAGGAT,-0.122,0.894,0.627,0.652,1.46,1.83,1.58,1.1,1.12,2.37,2.43,1.43,1.95,0.705,1.02,0.75,0.436,1.86
GATACAGCGTCAAGGCCAGAGTACGCGTATTGAT,-0.697,-0.358,-0.853,-0.941,-0.474,-0.434,-0.406,-0.6,-0.441,0.0727,-0.276,-0.245,0.129,-0.11,-0.253,-0.179,-0.406,0.0516
CCGACTGGGGCAAGGTTACCGTAACGCACAGCCA,3.53,3.71,-0.69,-1,-0.362,0.043,-0.221,0.745,-0.534,1.69,1.39,1.08,1.28,-0.694,1.04,1.22,0.42,-0.25
CCTACTGGGCCAAAGGTCATTGTTTCCAATGCTC,5.12,6.92,2.88,1.37,5.48,5.37,1.86,6.23,1.11,4.16,4.48,5.41,3.97,1.26,5.82,3.29,0.832,2.26
